Drawing on PubChem BioAssay AID686978 (National Center for Advancing Translational Sciences (NCATS), 2013), this text covers Potency for 29 compounds.

Among all 420,000 compounds or so, about 64,000 (15%) were called active. Roughly 27% stayed inconclusive and do not appear here. Calls follow the shape of the dose curve; as a rule, active = well fitted inhibition curve with a large enough effect; inconclusive = small, poorly fitted or top-dose-only effect; inactive = flat fitted curve, though single readings scatter. Only a sample is shown. A call without a number means that no potency is given here.
Potency is read from the fitted curve at half-maximal effect.

This test is described as follows: qHTS for Inhibitors of human tyrosyl-DNA phosphodiesterase 1 (TDP1): qHTS in cells in absence of CPT. Also: nearly all actives have a fitted effect of over 55% in size. To be noted: DT40 Tdp1-/- hTDP1 cells, no CPT, ATP luminescence, 48 h; activity change, negative = growth inhibition: at 46.2 µM (top of the series). The method, boiled down:
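Cells were dispensed at 400 per well, compounds added by pin tool, plates incubated ≥48 hr at 37 °C, then CellTiter-Glo added for 30 min at room temperature before luminescence reading. Line: DT40 Tdp1-/- complemented with hTDP1; camptothecin omitted.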
In general terms: In qHTS, concentration-response curves come from the screen itself.
For the compound `CCOc1ccc(NC(=S)N2CCC(NC(=O)c3ccccc3)CC2)cc1`, the Potency result was “inactive”. With `O=C(c1cc(S(=O)(=O)N2CCOCC2)ccc1Cl)N1CCOCC1` the entry was “inactive”; with `NC(=O)CCN1CCN(S(=O)(=O)/C=C/c2ccccc2)CC1`, “inactive”; with `O=c1c2cc(-c3ccccc3)sc2nc2n1N=C(c1cccs1)CS2`, 23.1 µM (active). In the case of `Nn1c(SCc2ccccc2)nnc1C1CCCCC1`, the Potency result is “inactive”. On to `Cc1cc(C)cc(C(=O)OCC(=O)NCCNC(=O)COC(=O)c2cc(C)cc(C)c2)c1`, for which the Potency entry is “inactive”. With `COc1cc(Cl)c(S(=O)(=O)N2CCN(Cc3ccc4c(c3)OCO4)CC2)cc1Cl` the entry was “inactive”. With `CCCc1ccc(-c2c(C)sc(NC(=O)c3ccnn3C)c2C#N)cc1` the figure was 20.6 µM (active); with `C/C(=N\NC(=O)C(N)=O)c1ccc2c(c1)OCCO2`, “inactive”; with `COCCN(C(=O)C(C)C)c1nnc(-c2ccc(C(C)(C)C)cc2)s1`, 20.6 µM (active). For `CN1C(=O)c2ccccc2C(C(=O)NCCCN2CCCC2)C1c1c[nH]c2ccccc12` (centres undefined) the value was “inactive”; for `Cc1ccc(C(=O)OCC(=O)N2CCCCCC2)cc1S(=O)(=O)N1CCOCC1`, “inactive”; for `CN(C)S(=O)(=O)N1CCC(Oc2cccc(C(=O)NCCCC3CCCC3)c2)CC1`, 7.31 µM (active).

Take `Cc1ccc(NC(=O)Cn2nnc(C(=O)NCc3ccco3)c2N)c(C)c1`: the Potency result is “inactive”. As to `Clc1ccc(-c2cc(COc3ccccc3)no2)cc1Cl`, the Potency entry was “inactive”. For `CC(=O)NC(CC(=O)Nc1nccs1)c1ccccc1` (centres undefined) the value was “inactive”; for `CNc1cncc(-c2ccc(NS(C)(=O)=O)cc2)n1`, 4.11 µM (active); for `CC1C(=O)C(C)C(c2ccc(O)cc2)NC1c1ccc(O)cc1` (centres undefined), “inactive”. With `O=C(Oc1ccc2c(c1)CCC2)N1CCOCC1` the entry was “inactive”; with `CCCC(O)(CCC)C(=O)NN(C(=O)CCl)c1cccc(C)c1`, 5.8 µM (active); with `CN/C(=C\[N+](=O)[O-])NCCSCc1csc(CN(C)C)n1`, “inactive”.

In the case of `Cc1ccc(NC(=O)CCOc2ccccc2)cc1S(=O)(=O)Nc1ccccc1Cl`, the Potency result is “inactive”. For the compound `Cc1c(C(=O)c2cccc([N+](=O)[O-])c2)c2ccccn2c1CCC#N`, the Potency result is “inactive”. For `COc1ccc(CS(=O)/C(Cl)=C(/Cl)C(=O)Nc2ccc(OC)nc2)cc1` (centres undefined), the Potency was 0.13 µM (active). On to `CCc1nnc(NC(=O)Cc2cccs2)s1`, for which the Potency result is “inactive”.

For `Cc1ccc(C(=O)OCc2nc(N)nc(Nc3ccccc3C)n2)cc1`, the Potency entry is “inactive”. Consider `CC1CCCCN1C(=O)Cn1c(=O)oc2cc(S(=O)(=O)N3CCCCC3)ccc21` (centres undefined), for which the Potency entry was “inactive”. For `Oc1ccc(Cl)c2c1CCC2` the value was “inactive”; for `Cc1c(NC(=O)C(=O)N/N=C/c2cccs2)c(=O)n(-c2ccccc2)n1C`, “inactive”.
